The record followed here is PubChem BioAssay (EPA / NIEHS).

The structures appear in SMILES notation. Activity calls are given as the source filed them. The calls were made as follows: active = hit-call score of the fitted dose curve at least 0.9, where 1 is the maximum; inactive = score below 0.9.

The first assay can be described thus: ATG_ERE_CIS: Attagene CIS-FACTORIAL HepG2 Assay for Estrogen Response Element (ERE) (AID 2282940). The following applies: HepG2 ERE cis-reporter, Attagene RNA transcript; actives raise or lower the signal. The gist of the method:
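After 24 h compound treatment, RNA from transfected HepG2 cells was reverse-transcribed, reporter cDNA PCR-amplified, FAM-labelled, HpaI-cut and resolved by capillary electrophoresis. ERE-driven cis reporter transcripts reflect endogenous factors; gain or loss scored against DMSO.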
As to `C=CCN=C=S`, the result was inactive.

Turning to `C#CCOC(=O)/C=C(C)/C=C/CC(C)CCCC(C)C` (centres undefined), the call was inactive.

`C=C(C)[C@@H]1CC=C(C=O)CC1`: the outcome was inactive.

On to `C=CCCl`, for which the call was inactive.

For `C1CN2CCN1CC2`, the result was inactive.

Take `CCCSP(=S)(OCC)Oc1ccc(SC)cc1` (centres undefined): the half-maximal activity concentration (AC50) is 7.28 µM (active).

As for `COc1ccc([N+](=O)[O-])cc1O`, the result was inactive.

For the compound `OC(Cc1ccccc1Cl)(Cn1[nH]cnc1=S)C1(Cl)CC1` (centres undefined), the AC50 was 7.38 µM (active).

For `O=C(CCl)Nc1ccccc1`, the result was inactive.

As for `BrCCCCBr`, the compound was called inactive.

Consider `CCCCOC(C)=O`, for which the outcome was inactive.

Turning to `CC(C)(C)c1ccc(CCOc2ncnc3ccccc23)cc1`, the result was inactive.

Turning to `BrCC(Br)c1ccccc1` (centres undefined), the outcome was inactive.

For `O=[N+]([O-])c1ccc(Cl)c([N+](=O)[O-])c1`, the compound was classed as inactive.

With `C=CC(=O)NC(C)(C)CC(C)=O`, the compound was called inactive.

`Cc1cc(SCc2sc(-c3ccc(C(F)(F)F)c(F)c3)nc2C)ccc1OCC(=O)O`: the result was inactive.

As to `c1csc(-c2ccc(-c3cccs3)s2)c1`, the AC50 was 7.65 µM (active).

A further assay can be described thus: ATG_Ets_CIS: Attagene CIS-FACTORIAL HepG2 Assay for human Erythroblast Transformation Specific (ETS) (AID 2282941). The note with it: HepG2 ETS cis-reporter transcription, actives raise or lower the signal. The gist of the method: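 HepG2 cells transfected with multiple cis-regulated reporter units measuring endogenous ETS-driven transcription, 24 h after dosing. Reporter mRNA quantified by RT-PCR with capillary electrophoresis; bidirectional fit relative to DMSO.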
For the compound `Nc1c(Oc2ccccc2)cc(O)c2c1C(=O)c1ccccc1C2=O`, the call was inactive.

In the case of `C=CCN=C=S`, the result was inactive.

As for `C[C@]12CC[C@@H](O)C[C@@H]1CC[C@@H]1[C@@H]2CC[C@]2(C)C(=O)CC[C@@H]12`, the outcome was inactive.

Regarding `C#CCOC(=O)/C=C(C)/C=C/CC(C)CCCC(C)C` (centres undefined), the call was inactive.

Consider `C=C(C)[C@@H]1CC=C(C=O)CC1`, for which the compound was called inactive.

Consider `CN(C)[C@@H]1C(=O)C(C(N)=O)=C(O)[C@@]2(O)C(=O)C3=C(O)c4c(O)ccc(Cl)c4[C@@](C)(O)[C@H]3C[C@@H]12`, for which the compound was classed as inactive.

Consider `Cc1cc(C)cc(C)c1`, for which the compound was classed as inactive.

For `O=c1[nH]c2ccccc2n1C1CCN(CCCC(c2ccc(F)cc2)c2ccc(F)cc2)CC1`, the call was inactive.

As for `C=CCCl`, the call was inactive.

Regarding `C1CN2CCN1CC2`, the call was inactive.

As to `COCC(=O)N(c1c(C)cccc1C)[C@H](C)C(=O)OC`, the compound was called inactive.

As to `OC(Cc1ccccc1Cl)(Cn1[nH]cnc1=S)C1(Cl)CC1` (centres undefined), the call was inactive.

On to `CC(C)(C)c1ccccc1O`, for which the outcome was inactive.

`CC(C)[N+](=O)[O-]`: the result was inactive.

On to `CCCCCCCCCCCCc1cccc(S(=O)(=O)O)c1`, for which the result was inactive.

Regarding `O=C(CCl)Nc1ccccc1`, the compound was called inactive.

Take `CC(C=O)Cc1ccc2c(c1)OCO2` (centres undefined): the compound was called inactive.

Take `BrCCCCBr`: the compound was classed as inactive.

On to `CC(C)O.CC(C)O.OCCN(CCO)CCO.OCCN(CCO)CCO.[Ti]`, for which the result was inactive.

Turning to `CCCCOC(C)=O`, the compound was called inactive.

For the compound `Cc1ccc(OP(=O)(Oc2ccc(C)cc2C)Oc2ccc(C)cc2C)c(C)c1`, the call was inactive.

As to `CC(C)(C)c1ccc(CCOc2ncnc3ccccc23)cc1`, the outcome was inactive.

`CCOc1cc(C=O)ccc1O`: the compound was classed as inactive.

As for `Clc1cc(C(Cl)(Cl)Cl)cnc1Cl`, the call was inactive.

With `CCCCS(=O)(=O)Cl`, the outcome was inactive.

As for `N#Cc1ccccc1N`, the compound was called inactive.

For the compound `OCCN(CCO)CCO`, the compound was classed as inactive.

For the compound `BrCC(Br)c1ccccc1` (centres undefined), the compound was called inactive.

Turning to `C=CC(Cl)CCl` (centres undefined), the compound was called inactive.

As to `CCC(C)(C#N)N=NC(C)(C#N)CC` (centres undefined), the outcome was inactive.

In the case of `CCOC(=O)C(SP(=S)(OC)OC)c1ccccc1` (centres undefined), the call was inactive.

With `c1csc(-c2ccc(-c3cccs3)s2)c1`, the compound was classed as inactive.
